Where “and” joins values, the source holds several entries; their conditions need not be identical. Identical values can stand only once. Records with an inconclusive call do not appear. Calls of active or inactive are those of the source. Unless noted, calls come from the whole dose curve; as a rule, active = well fitted curve in the direction sought with a large enough effect; inconclusive = small, poorly fitted or top-dose-only effect, or another doubt; inactive = no such curve, though single readings can be large; an effect the other way counts as inactive or inconclusive.
Assays:
[1] = target: Hexokinase-4 (Homo sapiens) + Glucokinase regulatory protein (Homo sapiens) (UniProt P35557+Q14397); assay: qHTS assay for inhibitors of recombinant human GCK-GKRP interaction: HTRF assay (AID 743207);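 note: 0% = DMSO with GCK present and -100% = DMSO wells lacking GCK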
In short: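 Steps: dispense GCK–GKRP complex (5 nM each, GST- and FLAG-tagged) with 2 uM S6P; pin in compounds; add XL665/Eu-cryptate-labelled antibodies; incubate 60 min at room temperature; read time-resolved FRET at 665 and 615 nm.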

[2] = qHTS Assay for Identifying Gametocytocidal Compounds (AID 743244);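 note: % is set by controls: 0 for no effect and ±100 for the full control effect; actives lower the fluorescent signal which means gametocytes are killed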; details: P. falciparum 3D7 stage III-V gametocytes, alamarBlue, 72 h; max response: stronger effect = lower value
In short: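 Compounds are pinned into medium, gametocytes (stage III–V, 3D7, 20,000 cells/well) added, and plates held 72 h at 37 °C in 5% CO2. AlamarBlue follows for 24 h before fluorescence reading.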

[3] = qHTS profiling of the MIPE4 collection as inhibitors of Plasmodium falciparum (3D7) proliferation (AID 743344; call rule not given here;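 note: scaled between DMSO vehicle wells and 0.29 µM artemisinin as full inhibition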); details: P. falciparum 3D7 in erythrocytes, SYBR Green DNA fluorescence, 72 h; at 28.5 µM (top of the series) unless noted
In short: (§1)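 Parasite DNA was quantified by SYBR Green I fluorescence (ex 485, em 535 nm) after overnight lysis in saponin/Triton buffer at room temperature. Cultures at 0.3% parasitemia and 2.5% hematocrit were first exposed to compound for 72 h at 37 C; signals were normalised to artemisinin (0.29 uM) and vehicle wells.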

[4] = qHTS profiling of the MIPE4 collection as inhibitors of Plasmodium falciparum (DD2) proliferation (AID 743345; call rule not given here); details: P. falciparum Dd2 in erythrocytes, SYBR Green DNA, 72 h; at 28.5 µM (top of the series) unless noted
In short: as §1

[5] = qHTS profiling of the MIPE4 collection as inhibitors of Plasmodium falciparum (DD2) proliferation (Rep 2) (AID 743346; call rule not given here); details: P. falciparum Dd2 in erythrocytes, SYBR Green DNA, 72 h; at 28.5 µM (top of the series) unless noted
In short: as §1

[6] = qHTS profiling of the MIPE4 collection as inhibitors of Plasmodium falciparum (HB3) proliferation (AID 743347; call rule not given here;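 note: plate controls were DMSO vehicle wells for no effect and artemisinin wells for full effect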); details: P. falciparum HB3 in erythrocytes, SYBR Green DNA, 72 h; at 28.5 µM (top of the series) unless noted
In short: as §1

[7] = High-throughput drug toxicity screening in the BPDCN cell line Gen2.2 (AID 1224824; call rule not given here;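 note: cells exposed to compounds for 48 h before reading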); details: Gen2.2 BPDCN cells; at 45.8 µM (top of the series) unless noted
In short: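 Gen2.2, 500 cells/well, phenol red-free RPMI/10% FBS/Pen-Strep; 48 h cpd, 37 °C/5% CO2; CTG lum, 15 min RT. Norm: DMSO = 100%, bortezomib 9.2 uM final = 0%.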

[8] = High-throughput drug toxicity screening in the BPDCN cell line Cal-1 (AID 1224825; call rule not given here); details: Cal-1 BPDCN cell viability, qHTS; at 45.8 µM (top of the series) unless noted
In short: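 CellTiter-Glo luminescence after 48 h compound exposure; percent activity scaled with DMSO as 100% and bortezomib (9.2 uM final) as 0%. Cal-1 cells seeded at 500/well in RPMI, 10% FBS, no phenol red.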

[9] = qHTS assay for measurement of the activity of small molecule inhibitors on Zika virus induced Caspase-3 activity in human iPSC derived neural progenitor cells (hNPCs) (AID 1224857); note: % of control where 0% means no effect; nearly all actives have a fitted effect of over 65% in size
In short: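 Pretreat hNPCs with compound 1 h; infect ZIKV 2 FFU/cell; 6 h 37 C, 5% CO2; Caspase-Glo 3/7, 30 min RT; luminescence; normalize to no-virus and virus-only wells.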

[10] = qHTS assay for measurement of the activity of small molecule inhibitors on Zika virus induced Caspase-3 activity in human astrocytoma cells (AID 1224859);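 note: plate controls were ZIKV-infected untreated cells for no effect and uninfected cells for full effect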
In short: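 Human SNB-19 astrocytoma cells in RPMI 1640 with 10% FBS receive compound one hour ahead of Zika virus at 2 FFU/cell. After 6 h infection, caspase-3/7 activity is detected by Caspase-Glo luminescence.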

[11] = qHTS Screen of the MIPE 4.0 Collection Against Ewings Sarcoma (RDES) (AID 1259252); note: nearly all actives have a fitted effect of over 35% in size; note: potency is the fitted concentration of half-maximal effect
In short: (§2)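 Dose series incubated 48 h with cells in RPMI plus 5% FBS, glutamine and penicillin/streptomycin; cell viability then quantified via CellTiter-Glo.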

[12] = qHTS Screen of the MIPE 4.0 Collection Against Ewings Sarcoma (TC32) (AID 1259256); note: nearly all actives have a fitted effect of over 45% in size; note: potency is the fitted concentration of half-maximal effect
In short: as §2

[13] = qHTS assay to identify small molecule inhibitors of chordoma cells - UCH-1 (AID 1259355); note: % is set by controls: 0 for no effect and ±100 for the full control effect; nearly all actives have a fitted effect of over 55% in size
In short: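 Screening used approved and investigational drugs in 15-point titration against 800 seeded cells per well. A fixed combination of auranofin with camptothecin, doxorubicin, rubitecan and topotecan followed compound addition, and growth was scored by CellTiter-Glo after 48hr.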

[14] = qHTS assay to identify small molecule inhibitors of chordoma cells - UCH-2 (AID 1259356); note: % is set by controls: 0 for no effect and ±100 for the full control effect
[15] = qHTS profiling for inhibitors of Plasmodium falciparum (3D7) proliferation (AID 743322);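 note: infected erythrocytes exposed to compound for 72 h before lysis; 100% = DMSO vehicle wells and 0% = 0.29 µM artemisinin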; details: P. falciparum 3D7 proliferation, at 28.7 µM (top of the series)
In short: as §1

[16] = qHTS profiling for inhibitors of Plasmodium falciparum (DD2) proliferation (AID 743323; call rule not given here); details: at 28.7 µM (top of the series), lower = more inhibition
In short: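 SYBR Green fluorescence (ex 485, em 535 nm) of lysed cultures gives parasite DNA content; wells normalized to artemisinin (0.29 uM) and DMSO controls. Infected red cells: 0.3% parasitemia, 2.5% hematocrit, 72 h, 37 C.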

[17] = qHTS profiling for inhibitors of Plasmodium falciparum (HB3) proliferation (AID 743324); details: Plasmodium falciparum HB3 blood-stage proliferation; at 28.7 µM (top of the series);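 note: 100% = DMSO vehicle wells and 0% = artemisinin-treated control wells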
In short: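 SYBR Green fluorescence (485 ex/535 em) of lysed cultures, incubated overnight at room temperature in the dark, quantifies parasite DNA. Infected erythrocytes at 0.3% parasitemia and 2.5% hematocrit were exposed 72 h; values normalized to DMSO and 0.29 uM artemisinin controls.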

[18] = qHTS Screen of the MIPE 4.0 Collection Against Ewings Sarcoma (TC71) (AID 1259253); note: potency is the fitted concentration of half-maximal effect; nearly all actives have a fitted effect of over 40% in size
In short: as §2

[19] = qHTS Screen of the MIPE 4.0 Collection Against Ewings Sarcoma (EW8) (AID 1259255);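 note: 100% = DMSO-treated cells and 0% = medium-only wells without cells; nearly all actives have a fitted effect of over 35% in size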
In short: as §2

Chain of Hexokinase-4 (Homo sapiens) + Glucokinase regulatory protein (Homo sapiens) (P35557 whole entry, looked up): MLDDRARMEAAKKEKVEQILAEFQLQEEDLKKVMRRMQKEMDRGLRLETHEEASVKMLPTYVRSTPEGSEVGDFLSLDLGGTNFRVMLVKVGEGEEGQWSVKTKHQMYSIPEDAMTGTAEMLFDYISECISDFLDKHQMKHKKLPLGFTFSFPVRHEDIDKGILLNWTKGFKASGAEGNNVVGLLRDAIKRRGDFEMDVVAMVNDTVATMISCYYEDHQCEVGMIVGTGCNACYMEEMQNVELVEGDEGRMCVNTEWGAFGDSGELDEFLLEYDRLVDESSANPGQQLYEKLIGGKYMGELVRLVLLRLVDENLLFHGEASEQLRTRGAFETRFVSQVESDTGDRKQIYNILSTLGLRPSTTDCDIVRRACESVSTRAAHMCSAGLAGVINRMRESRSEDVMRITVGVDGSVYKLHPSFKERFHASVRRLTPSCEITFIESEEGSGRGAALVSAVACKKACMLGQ
Chain of Hexokinase-4 (Homo sapiens) + Glucokinase regulatory protein (Homo sapiens) (Q14397 whole entry, looked up): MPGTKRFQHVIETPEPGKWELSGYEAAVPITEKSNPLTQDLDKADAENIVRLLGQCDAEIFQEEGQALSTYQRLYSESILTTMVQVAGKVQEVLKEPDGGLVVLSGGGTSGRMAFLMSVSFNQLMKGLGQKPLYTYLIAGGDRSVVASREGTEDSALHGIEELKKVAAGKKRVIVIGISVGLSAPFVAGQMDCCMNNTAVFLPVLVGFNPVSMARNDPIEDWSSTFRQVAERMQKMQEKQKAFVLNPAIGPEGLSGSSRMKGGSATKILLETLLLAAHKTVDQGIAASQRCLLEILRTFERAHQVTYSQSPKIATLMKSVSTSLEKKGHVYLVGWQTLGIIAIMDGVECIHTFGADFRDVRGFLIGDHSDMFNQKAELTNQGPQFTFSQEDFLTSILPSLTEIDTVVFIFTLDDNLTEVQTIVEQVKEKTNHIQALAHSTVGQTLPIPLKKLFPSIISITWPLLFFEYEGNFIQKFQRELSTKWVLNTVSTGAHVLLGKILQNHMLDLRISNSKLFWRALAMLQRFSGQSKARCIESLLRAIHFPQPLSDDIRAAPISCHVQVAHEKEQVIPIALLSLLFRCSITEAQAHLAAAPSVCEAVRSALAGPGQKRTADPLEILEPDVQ

SMILES	Potency [1]	max response [2]	parasite growth, % of DMSO control [3] [%]	parasite growth remaining, % of DMSO control (lower = more inhibition) [4] [%]	parasite growth, % of control (lower = inhibition) [5] [%]	growth, % of control [6] [%]	cell viability, % of control (lower = more cytotoxic) [7] [%]	viability (% of control) [8] [%]	Potency [9]	Potency [10]	Potency [11]	Potency [12]	Potency [13]	outcome [14]	remaining parasite growth % (stronger effect = lower value) [15]	activity, percent of control [16]	remaining proliferation (% of control), lower = more inhibition [17]	Potency [18]	Potency [19]
CCc1cccc2c3c([nH]c12)C(CC)(CC(=O)O)OCC3 (stereo unspecified)	inactive	10.8% (inactive) and -5.14% (inactive)	71	86	85	94.1	138	128	inactive	inactive	inactive	inactive	inactive	inactive	–	–	–	–	–
O=c1c(O)c(-c2ccc(O)c(O)c2)oc2cc(O)cc(O)c12	inactive	–	12.8	–	9.46	11.6	108	34.4	inactive	inactive	10.5 µM (active)	20.9 µM (active)	inactive	inactive	26.9% and 12.7%	8.52% and 5.2%	1.74% and 5.43%	18.7 µM (active)	–
NC(=O)NO	inactive	-4.54% (inactive) and 19.4% (inactive)	93.9	97.5	95.5	96.8	4.63	2.6	inactive	inactive	20.9 µM (active)	inactive	inactive	inactive	–	–	–	–	–
COc1nc(C)nc(Cl)c1NC1=NCCN1	inactive	0.253% (inactive) and 33% (inactive)	89.8	89.9	92.6	98.4	136	97.7	inactive	inactive	inactive	inactive	inactive	inactive	–	–	–	–	inactive
CC(C)(C)C(=O)Oc1ccc(S(=O)(=O)Nc2ccccc2C(=O)NCC(=O)O)cc1	–	–	101	92.3	91.4	67.9	103	96	inactive	inactive	inactive	inactive	inactive	inactive	–	–	–	–	inactive
CCC1(C)CC(=O)NC1=O (stereo unspecified)	inactive	–	99.5	–	–	102	184	128	inactive	inactive	inactive	–	inactive	inactive	–	–	–	–	inactive
CC1(C)O[C@H]2CC(=O)OC[C@]23[C@H]2CC[C@@]4(C)[C@H](c5ccoc5)OC(=O)[C@H]5O[C@]54[C@]2(C)C(=O)C[C@@H]13	–	0.83% (inactive)	86.6	122	82	107	131	118	inactive	inactive	inactive	inactive	inactive	inactive	–	–	–	–	–

— PubChem BioAssay (NCATS)
